Compound activity as filed in PubChem.
Shiga toxin inh: blocks Shiga toxin action in Vero cells | Vero cells, Shiga toxin protein synthesis inhibition reporter | inhibition, % at 38.7 µM | 9.2% of 290,000 active | AID 2315; in the data active = inhibition mostly above about 28%, no sharp cut-off; inactive = mostly below about 43%; also: 0% is about no effect
Marburg entry inh: inhibitors of Marburg virus binding or cell entry | Marburg virus pseudotyped entry inhibition, cell reporter | Potency, µM (series often up to 37.8 µM), for the others: top-dose activity change, negative = inhibition, most hits filed as inhibitors | 1.8% of 300,000 active; calls by dose curve; tested in HEK293 cells; also: potency is read from the fitted curve at half-maximal effect; % is scaled to controls: 0 for no effect and ±100 for the full control effect
LASV entry inh: blocks Lassa virus binding to or entry into cells. 1.2% of 300,000 active. Potency, µM (series often up to 37.9 µM), for the others: at the top dose activity change, negative = inhibition, actives largely listed as inhibitors. AID 540256. Lassa virus pseudotype entry inhibition, cell reporter; calls by dose curve; tested in HEK293 cells; also: potency is read from the fitted curve at half-maximal effect; % is scaled to controls: 0 for no effect and ±100 for the full control effect; nearly all actives have a fitted effect of over 50% in size
Pf growth 48h: P. falciparum growth inhibition at 48 hours (one generation). P. falciparum luciferase growth in erythrocytes, 48 h. Potency, µM (top dose mostly 28.7 µM), without a hit: top-dose activity change, negative = inhibition, usual class: inhibitors. 5.9% of 310,000 active. AID 504832; also: potency is read from the fitted curve at half-maximal effect; % is scaled to controls: 0 for no effect and ±100 for the full control effect
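A one-generation exposure of luciferase-tagged malaria parasites in RPMI 1640/Albumax erythrocyte culture, 37 C and 5% CO2. Inhibition is inferred from decreased luminescence after adding detection reagent.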
Pf growth 96h: P. falciparum growth inhibition at 96 hour, primary screen for plastid delayed-death inhibitors; P. falciparum luciferase reporter growth, 96 h; Potency, µM (top dose mostly 28.7 µM), for inactives: at the highest dose activity change, negative = inhibition, actives largely listed as inhibitors; 6.9% of 320,000 active; AID 504834; also: potency is read from the fitted curve at half-maximal effect; % is scaled to controls: 0 for no effect and ±100 for the full control effect
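Erythrocytes infected with luciferase-expressing P. falciparum were dispensed at 2% hematocrit and 0.05% parasitemia (final), then incubated with compounds 96 hours at 37 C in 5% CO2. Luminescence after detection reagent addition reported growth.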
CHX counter: counter-screen hit for Shiga toxin inhibitors, cycloheximide; max response, %; 12% of 300,000 active; cell reporter, cycloheximide protein synthesis inhibition counterscreen; in the data active = max response mostly above about 13%, no sharp cut-off; inactive = mostly below about 14%; also: read at 38.3 µM for the half of the compounds with a filed dose; 0% is about no effect
* hit, by the source's call; i = inactive; ? = inconclusive; · = not tested or not shown; ! = not active in a repeat; [ ] = dose if it differs, or a comment. Only some compounds are listed: those with a hit (about 19% of all), similar ones and a draw of the others. Unless noted, calls follow the shape of the dose curve; as a rule, active = well fitted inhibition curve with a large enough effect; inconclusive = small, poorly fitted or top-dose-only effect, or another doubt; inactive = no such curve, though single readings can be large or run the other way.

SMILES	Shiga toxin inh	Marburg entry inh	LASV entry inh	Pf growth 48h	Pf growth 96h	CHX counter
O=C(COC(=O)c1ccc(S(=O)(=O)N2CCCC2)cc1)NCc1ccccc1	20	6%	4%	17%	11%	-4
O=C(COC(=O)c1ccc(F)cc1)Nc1cc(S(=O)(=O)N2CCOCC2)ccc1N1CCCC1	14	18%[46.1 µM]	-9%	-20%	-25%	-1
CCc1nc(-c2ccc(C)nc2OC)no1	-1	11%	?	4%	-14%	8
CN1CCCCc2c1nc1c(c2N)CCCC1	-12	?	-30%[14.3 µM]	-12%	-15%	-3
COCC1CCN(C(=O)c2ccc(OC)c(OC3CCN(C(C)C)CC3)c2)CC1	19	2%	-1%	14%	3.3µM*	16
Cc1ccc(Cn2nnc3c(=O)[nH]c(C4CCN(C(=O)Cc5ccccc5F)CC4)nc32)cc1	·	2%[46.1 µM]	-12%[46.1 µM]	·	·	·
COc1ccc(CC(=O)NCc2ccc3c(c2)OCO3)cc1	-6	-1%	-7%	·	0%	1
Cc1ccc(C)c(S(=O)(=O)N2CCC(c3nc4c(nnn4Cc4ccc(F)cc4)c(=O)[nH]3)CC2)c1	-8	-25%	?	?	68%	-4
O=Cc1ccc(-c2cccc(C(=O)O)c2)o1	25	-3%[46.1 µM]	7%[46.1 µM]	28%	?	13
CCCCn1c(SCC(=O)NC(C)CC)nc2ccc(N3CCOCC3)cc2c1=O (stereo not given)	21	15%	16%	?	?	2
Clc1cccc(/C=N\Nc2nccs2)c1	65	-7%	-7%	·	109%	20*
O=C(Oc1ccc(-c2nnco2)cc1)N1CCCCC1	35*	6%	8%	40%	·	25*
COc1ccc(S(=O)(=O)N2CCCCC2)cc1NC(=O)c1cccnc1SC	-6	·	·	?	?	-3
Cc1ccc2nc(-c3cccs3)c(Nc3c(C)cccc3C)n2c1	·	7.1µM*	-2%[46.1 µM]	·	·	·
CC(Oc1ccc(Cl)cc1Cl)C(=O)Nc1ccc(OCC(=O)O)cc1 (stereo not given)	-6	22%[46.1 µM]	13%[46.1 µM]	74%	3%	-1
O=C(c1cc(-n2cnnc2)ccc1Cl)N1CCN(c2nc(-c3ccccc3)cs2)CC1	3	?	?	3%	0%	-1
COc1ccc2oc(=O)cc(-c3cc4cccc(OC)c4o3)c2c1	-9	16%[46.1 µM]	2%[46.1 µM]	25%	25%	-3
O=C(Nc1ccc(C(=O)N2CCOCC2)cc1)c1cccc(Br)c1	69	?	?	7%	?	30*
Oc1ccccc1/C=N/Nc1nccnc1Cl	106	?	13µM*	·	-11%	38*
O=S(=O)(Nc1cc2nc3ccccc3nc2n1Cc1ccccc1)c1ccc(Cl)cc1	13	?	7.3µM*!	1.3µM*	0.83µM*	0
Cc1ccc(-c2nc(CS(=O)CC(=O)NCCCN3CCN(Cc4ccccc4)CC3)c(C)o2)cc1 (stereo not given)	-4	11µM*	?	?	6.6µM*	10
COc1ccc(C(=O)NC(NC(=O)c2ccc(OC)cc2)c2ccccc2F)cc1	2	0%[46.1 µM]	-7%	-6%	4%	-2
NC(=O)CCN1CCN(CCOC2Cc3cc(Cl)ccc3Sc3ccccc32)CC1 (stereo not given)	-4	?	?	?	?	-1
O=C(Nc1nnc(-c2ccccc2)o1)c1ccc(Cl)cc1	-4	13µM*	?	?	?	9
CC(C)Cc1ccc(C(C)C(N)=NCCc2ccccc2)cc1 (stereo not given)	-8	2.2µM*	?	?	?	7
SMILES	Shiga toxin inh	Marburg entry inh	LASV entry inh	Pf growth 48h	Pf growth 96h	CHX counter
COc1ccc(N2C(=O)c3ccccc3NC2c2ccc(OC)c(CSc3ccccn3)c2)cc1 (stereo not given)	76	?	-8%	117%	146%	56*
CCOc1ccc2[nH]c(=O)c(CN(CC3COCCO3)C(=O)c3ccco3)cc2c1 (stereo not given)	-12	-20%	19%	2%	·	-5
Cc1cc(C(=O)CSc2nnc(Nc3ccccc3F)s2)c(C)n1CC1CCCO1 (stereo not given)	-3	-19%	-6%	·	0%	11
Nc1nc2n(n1)C(=O)CC(c1ccccc1)N2 (stereo not given)	-12	-7%	4%	16%	9.3µM*	-3
COc1ccc(-c2coc3c(CN4CCCCC4)c(O)c(CN4CCCCC4)c(O)c3c2=O)cc1	-17	·	·	5.9µM*	88%	-2
CCOC(=O)c1ccc(-c2ccc(/C=N/NC(=O)Cc3nnc(N)s3)o2)cc1	52*	?	19%	-76%	277%	42*
Cc1ccccc1-n1c(O)c(/C=N/NC(=O)c2ccccc2O)c(=O)[nH]c1=S	76*	·	·	9%	23%	46*
CCS(=O)(=O)N1CCN(C(=O)c2ccccc2[N+](=O)[O-])CC1	-6	2%[46.1 µM]	6%	36%	-32%[1.15 µM]	-4
Fc1ccc(-c2csc(N3CCSCC3)n2)cc1	98*	7%[46.1 µM]	5%	i	106%	32*
Cc1ccc(CSCCNC(=O)/C=C/c2ccccc2Cl)cc1	6	3%	-3%	?	-5%	32*
N#CC(OC(=O)c1ccccc1)c1cccc([N+](=O)[O-])c1 (stereo not given)	·	?	24%[46.1 µM]	·	·	·
CCN(C(=O)Cn1c(=O)oc2cc(S(=O)(=O)N3CCOCC3)ccc21)c1ccccc1	3	·	·	?	4.1µM*	-2
O=C(N/N=C/c1cccnc1)c1ccco1	66*	1%[46.1 µM]	14%[46.1 µM]	58%	-1%	26*
CC(C)C(NC(=O)OCc1ccccc1)C(=O)OCC(=O)N1CCCCC1 (stereo not given)	69*	?	-2%	117%	-16%	44*
COc1nc(NCCC2=CCCCC2)nc(OC)n1	6	1%	0%	10µM*	?	12
O=C(CNC(=O)Cc1ccccc1)NCC(=O)OCc1ccccc1	12	-32%	?	48%	?	0
Cc1cc(NC(=O)CCC(=O)N(Cc2ccco2)C2(C(=O)NC3CCCC3)CCC(C)CC2)no1 (stereo not given)	-9	-18%[46.1 µM]	·	15µM*	?	-1
CCc1cc2c(SCC(=O)c3ccc(C)cc3)ncnc2s1	9	21%	7%	25%	?	-3
Nc1nonc1-c1nc2ccccc2n1CC(=O)N/N=C/c1ccc(-c2cccc(C(=O)O)c2)o1	70*	-3%[46.1 µM]	14%	4%	0%	34*
CC(C)CC(NC(=O)C(NC(=O)OC(C)(C)C)C(C)C)C(N)=O (stereo not given)	-7	-13%[46.1 µM]	-14%	0%	9%	-4
CC1CCCCN1S(=O)(=O)c1ccc(-n2cnnn2)cc1 (stereo not given)	-10	-2%[46.1 µM]	11%	14%	-2%	-1
COc1ccc(C2Nc3ccccc3NC3=C2C(=O)CC(C)(C)C3)cc1 (stereo not given)	84*	·	·	6%	16%	48*
Cc1c(Cl)cccc1NC(=O)CCC(=O)NNC(=O)c1ccco1	-20	10%	-6%	29%	0%	3
NC(=O)[C@H]1CC2(CC(c3cccc(NC(=O)CC(c4ccccc4)c4ccccc4)c3)=NO2)CN1C(=O)C(c1ccccc1)c1ccccc1 (stereo not given in full)	-4	·	·	10µM*	13µM*	-2
Cc1c(Cc2ccccc2)c(=O)oc2cc(O)cc(O)c12	-12	-9%[46.1 µM]	-4%[46.1 µM]	1%	-14%	-4
